Mtb FBA inh = inhibitors of M. tuberculosis fructose-bisphosphate aldolase; 360,000 tested, 2.3% active; inhibition, % at 1 µM; AID 588726; P9WQA3; purified M. tuberculosis FBA, fluorescence read-out
Target sequence (P9WQA3 whole entry, looked up): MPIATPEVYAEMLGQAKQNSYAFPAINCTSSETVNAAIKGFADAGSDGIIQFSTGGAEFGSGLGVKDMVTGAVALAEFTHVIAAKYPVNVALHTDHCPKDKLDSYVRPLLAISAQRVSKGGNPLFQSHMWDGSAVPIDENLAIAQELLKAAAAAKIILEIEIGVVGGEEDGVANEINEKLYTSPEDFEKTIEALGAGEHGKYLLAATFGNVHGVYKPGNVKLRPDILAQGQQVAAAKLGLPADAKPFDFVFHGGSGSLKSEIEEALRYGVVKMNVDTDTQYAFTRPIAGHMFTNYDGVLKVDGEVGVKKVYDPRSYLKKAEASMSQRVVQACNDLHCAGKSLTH
Mtb hypoxia inh = reduces hypoxia-regulated biosensor signal in M. tuberculosis; M. tuberculosis hypoxia-regulated fluorescent reporter, fluorescence; fluorescence inhibition, % (no concentration beside the values); 300,000 tested, 0.1% active; in the data active means fluorescence inhibition mostly above about 23%, no sharp cut-off; inactive means mostly below about 17%
GDH-TPI counter-1 = inhibits GDH-TPI coupling enzymes, artifact for Mtb FBA screen. GDH-TPI coupled enzyme counterscreen, NADH absorbance. inhibition, % at 4.8 µM. 360,000 tested, 1.2% active; in the data active means inhibition above about 30%
FadD28 FP inh = blocks FadD28 binding to the bisubstrate probe. inhibition, % at 12.5 µM. fluorescence polarization. AID 588549. 360,000 tested, 0.22% active; in the data active means inhibition above about 8.5%, passing the limit was not always enough
BioA inh = inhibitors of Mycobacterium tuberculosis BioA enzyme; purified M. tuberculosis BioA enzyme, plate reader; inhibition, % at 9.99 µM; 360,000 tested, 0.096% active; in the data active means inhibition above about 40%
Mtb FBA inh conf = Mtb FBA inhibition, confirmed. shares compounds with Mtb FBA inh. purified M. tuberculosis FBA, fluorescence read-out. inhibition, % at 1 µM. 5,600 tested, 78% active
GDH-TPI counter-2 = GDH-TPI inhibition counter-screen for FBA inhibitors. shares compounds with Mtb FBA inh. inhibition, % at 1 µM. GDH-TPI coupled enzyme counterscreen, fluorescence. 5,600 tested, 81% active. AID 652141; in the data active means inhibition above about 10%
GDH-TPI DR = GDH-TPI dose response counter-screen for Mtb FBA; 170 tested, 79% active; shares compounds with Mtb FBA inh; IC50, µM; GDH-TPI coupled enzyme assay, fluorescence, artifact counterscreen; AID 652145; call rule not given here
A number is an active result; 0 = inactive; - = no result given; + = active, no number. Sampled rows, rich in hits. Any-hit rate of the full collection: about 2.9%. Unless noted, no stated cut-off is given here; in the data, active means inhibition above about 27%; inactive means the rest.

SMILES	Mtb FBA inh	Mtb hypoxia inh	GDH-TPI counter-1	FadD28 FP inh	BioA inh	Mtb FBA inh conf	GDH-TPI counter-2	others
CSc1ccc(C(c2c(C)[nH][nH]c2=O)c2c(C)[nH][nH]c2=O)cc1	0	-	0	0	0	-	-
COc1ccc2cc3cc(C(=O)N4CCN(c5ccccc5)CC4)oc3nc2c1	0	0	0	0	-	-	-
CCc1c(C)c(C#N)c2nc3ccccc3n2c1NC	0	0	0	0	-	-	-
OCCN(CCO)c1ccc2ccccc2c1	109.4	0	0	0	0	33.2	27.4
CCOC(=O)Cc1c(C)nc(N)[nH]c1=O	0	0	0	0	0	-	-
Cc1ccc(-c2n[nH]c(=S)n2N=Cc2ccco2)cc1	-	0	-	-	-	-	-
CCN(CC)c1ccc(C(=C2C=CC(=[N+](CC)CC)C=C2)c2ccccc2)cc1	0	-	0	0	-	-	-
COc1ccc(NC(=O)c2sc3nc(N4CCOCC4)c4c(c3c2N)CC(C)(C)OC4)cc1	0	0	0	0	0	-	-
Cc1cccn2c(=O)c3cc(C(=O)NCCc4ccccc4)sc3nc12	35	0	0	0	0	0	0
CCOc1ccc(NS(=O)(=O)c2ccc(N)cc2)cc1	0	0	0	0	0	-	-
CCC(=O)Nc1cccc(-c2nc3ccc(C)cc3o2)c1	32	0	0	0	0	115	99
Cc1ccc(S(=O)(=O)N(C)C[C@@H]2Oc3ccc(NC(=O)CCC(F)(F)F)cc3C(=O)N([C@@H](C)CO)C[C@H]2C)cc1	-	-	-	-	0	-	-
CCCC(=O)Nc1ccc2c(c1)C(=O)N(C)C[C@H](OC)[C@@H](C)CN(Cc1ccccc1F)[C@H](C)CO2	-	-	-	-	0	-	-
CC(=O)N1CCc2c(sc(NC(=O)C3CCCN3S(=O)(=O)c3cccs3)c2C#N)C1 (stereo not given)	32.9	0	0	0	0	48.4	35.2
CC(=O)COc1ccc2c3c(c(=O)oc2c1)CCCC3	69.7	0	0	0	0	33.5	35.1
CC1C=C(C(=O)NCc2ccccc2)OC(OCc2ccc(CO)cc2)C1 (stereo not given)	-	0	-	-	-	-	-
COc1ccc(-c2cc(C(=O)N3CCN(c4ncccn4)CC3)c3ccccc3n2)cc1	31	0	0	0	0	149	123
COc1ccc(Oc2c(C)oc3c(CN4CCOCC4)c(O)ccc3c2=O)cc1	0	0	0	0	-	-	-
Cc1c(C)c2ccc(OCC(=O)c3ccccc3)cc2oc1=O	0	0	0	0	0	-	-
O=C(O)/C=C\C(=O)Nc1ccccc1C(=O)NC1CCCCC1	52	0	0	0	-	0	0
CCC(=O)N(C)C[C@@H]1Oc2cc(C#CC(C)C)ccc2S(=O)(=O)N([C@@H](C)CO)C[C@@H]1C	-	-	-	-	0	-	-
C=COC(=O)CSc1nc(-c2cccs2)ccc1C#N	30	0	0	0	0	71	53
COc1cc(NC(=O)COC(=O)CNC(=O)c2ccc(C)s2)cc(OC)c1	0	0	0	0	-	-	-
COc1ccc(N2CCN(C(=O)C3CCCN(c4ncnc5c4nc4n5CCCCC4)C3)CC2)cc1 (stereo not given)	0	0	0	0	0	-	-
O=C(COc1ccc2c(c1)C(=O)CC1(CCCCC1)O2)NCc1ccccc1	36.4	0	0	0	0	62.5	48.4
SMILES	Mtb FBA inh	Mtb hypoxia inh	GDH-TPI counter-1	FadD28 FP inh	BioA inh	Mtb FBA inh conf	GDH-TPI counter-2	others
CCN(CC)c1ccc(-c2c(C#N)c(N)nc(OC)c2C#N)cc1	55	0	0	0	0	34	25
O=C(Nc1ccccc1F)N[C@H]1CC[C@H](CCNC(=O)C2CCCCC2)O[C@H]1CO	-	-	-	-	0	-	-
Cc1cc(OCC(=O)NCc2ccncc2)c2c(C)cc(=O)oc2c1	79.0	0	0	0	0	39.5	39.1
Cc1cc(OC(C)C(=O)NCc2ccccn2)c2c(C)cc(=O)oc2c1 (stereo not given)	103	0	0	0	0	0	0
CCC(=O)N1C[C@@H](C)[C@@H](OC)CN(C)C(=O)c2cc(NC(=O)C3CCCCC3)ccc2OC[C@@H]1C	-	-	-	-	0	-	-
O=C(Nc1ccc2c(c1)OCCO2)c1cccs1	38.1	0	0	0	0	0	0	GDH-TPI DR=0
O=C(Nc1ccc(F)cc1)N[C@@H]1CC[C@H](CCn2cc(-c3ccc(F)cc3)nn2)O[C@@H]1CO	-	-	-	-	0	-	-
CCCNc1cc(C)c(C#N)c2nc3ccccc3n12	69	0	0	0	0	55	45
C[C@@H]1CCCCO[C@H](CN(C)Cc2ccc(C(F)(F)F)cc2)[C@H](C)CN([C@H](C)CO)C(=O)c2cc(NC(=O)NC3CCCCC3)ccc2O1	-	-	-	-	0	-	-
O=C1NC(=Nc2ccccc2Cl)S/C1=C\c1cccc([N+](=O)[O-])c1	0	-	0	0	0	-	-
COc1cc(NS(=O)(=O)c2ccc(N/C=C\C(=O)c3ccc(C)cc3)cc2)nc(OC)n1	29.9	-	0	0	0	35.6	22.1
FC(F)(F)c1nc2nncn2c2c1CCCCC2	35	-	0	0	0	133	117
Cc1cc2nc3c(c(=O)n2[nH]1)CCCC3	0	0	0	0	0	-	-
N#Cc1nc(-c2ccccc2)oc1NCCCn1ccnc1	100.3	0	0	0	0	139.4	89.2
COC(=O)C1=CN(Cc2ccc(OC)c(OC)c2)C=C(C(=O)OC)C1c1ccccc1F	91	0	0	0	0	61	47
COc1cc(Cn2c3ccc(NC(=S)NCc4ccc(C)cc4)cc3c(=O)n2C)ccc1F	38	-	0	0	0	180	138
Cc1ccccc1CC(=O)Nc1ccc2c(c1)c(=O)n(C)n2-c1ccccc1F	104	-	0	0	0	82	72
C[C@]12c3[nH]c4cc(-c5ccco5)ccc4c3CCN1C(=O)[C@@H](CC(=O)NCCN1CCOCC1)C[C@@H]2C(=O)N1CCCCC1	35	0	0	0	0	0	0
Cc1noc(C)c1NC(=O)N(C)C[C@H]1Oc2ccc(NC(=O)NC3CCCCC3)cc2CC(=O)N([C@H](C)CO)C[C@H]1C	-	-	-	-	0	-	-
CCN(C(=O)COC(=O)c1oc2ccc(OC)cc2c1C)C1CCS(=O)(=O)C1 (stereo not given)	60	0	0	0	0	112	121
Cc1cc(-c2ccc(Cl)cc2)n2nc(N)nc2n1	59	-	0	0	0	0	0	GDH-TPI DR=2.6
C#CCOc1ccc2c3c(c(=O)oc2c1)CCCC3	45.8	0	0	0	0	+	+
O=C(COc1nnc2ccccn12)N1CCN(S(=O)(=O)c2ccccc2)CC1	35	-	0	0	0	0	0
O=C(NCC(O)CO)c1ccc2[nH]c3ccccc3c2c1 (stereo not given)	63.4	0	0	0	0	135.0	107.5
